Measurements published in PubChem BioAssay (NCATS).
Inconclusive results are not listed. Active and inactive are the calls of the source. Unless noted, calls follow the shape of the full dose curve.

Tests used:
[1] = Primary qHTS for inhibitors of SARS-S pseudo-typed particle cell entry (AID 1479145); also: nearly all actives have a fitted effect of over 45% in size
[2] = Primary qHTS for Huh7 cytotoxicity: counterscreen for inhibitors of MERS-S pseudotyped particle cell entry (AID 1479147)
[3] = Primary qHTS for inhibitors of MERS-S pseudo-typed particle cell entry (AID 1479149); also: nearly all actives have a fitted effect of over 60% in size
[4] = Primary qHTS for Vero E6 cytotoxicity: counterscreen for inhibitors of SARS-S pseudo-typed particle cell entry (AID 1479150)
[5] = Primary qHTS for inhibitors of La Crosse Virus (LACV) - induced cell death in SH-SY5Y cells (AID 1508616; active = well fitted inhibition curve with a large enough effect;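 also: top concentration of the series differs between compounds; higher means more rescue of cells from virus-induced death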)
How it was run: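 Rescue of virus-induced death was read as ATPLite luminescence after 6 days at 37C, scaled between DMSO wells with LACV and without virus. Cells were SH-SY5Y, 6000/well, infected at 0.01 MOI after compound addition.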

[6] = Confirmatory qHTS for VERO E6 Cytotoxicity Assay: Counterscreen for SARS-CoV-2 CPE Assay (AID 1508605); also: series mostly up to about 20 µM; nearly all actives have a fitted effect of over 60% in size

Measured: Potency

COCCCOc1cc(C[C@@H](C[C@H](N)[C@@H](O)C[C@H](C(=O)NCC(C)(C)C(N)=O)C(C)C)C(C)C)ccc1OC
inactive: [1] | [2] | [3] | [4]

CCN(CC)CCCC(C)Nc1ccnc2cc(Cl)ccc12 (stereo not given)
inactive: [1] | [2] | [4]

CC[C@@H](CO)NCCN[C@@H](CC)CO
inactive: [1] | [2] | [3] | [4]

Cc1ccccc1N1C(=O)c2cc(S(N)(=O)=O)c(Cl)cc2NC1C (stereo not given)
inactive: [1] | [2] | [3] | [4]

CS(=O)(=O)OCCCCOS(C)(=O)=O
inactive: [1] | [2] | [3] | [4]

Nc1nc(F)nc2c1ncn2[C@@H]1O[C@H](CO)[C@@H](O)[C@@H]1O
inactive: [1] | [2] | [3] | [4]

Oc1ccc(Cl)cc1Cc1ccccc1
inactive: [1] | [2] | [3] | [4] | [5]

Cc1cn[nH]c1
inactive: [1] | [2] | [3] | [4]

CCCN1C[C@H](CSC)C[C@@H]2c3cccc4[nH]cc(c34)C[C@H]21
inactive: [1] | [2] | [4]

O=c1c(O)c(-c2ccc(O)c(O)c2)oc2cc(O)cc(O)c12
inactive: [1] | [2] | [4]

Clc1ccc2c(c1)C(N1CCNCC1)=Nc1ccccc1O2
inactive: [1] | [2] | [3] | [4] | [6]

Oc1cn2c(n1)Nc1ccc(Cl)c(Cl)c1C2
inactive: [1] | [2] | [3] | [4]

CC[N+](C)(C)c1cccc(O)c1
inactive: [1] | [2] | [3] | [4]

O=c1[nH]cnc2c1ncn2[C@H]1CC[C@@H](CO)O1
inactive: [1] | [2] | [3] | [4]
